Laboratory results published in PubChem BioAssay (Tox21).
Calls of active or inactive are those of the source. Where a call stands in place of a potency, no number is given. Unless noted, calls follow the shape of the dose curve; as a rule, active = well fitted curve in the direction sought with a large enough effect in the repeat runs; inconclusive = weak or mixed curves; inactive = no such curve, though single readings can be large; an effect the other way counts as inactive or inconclusive. Positions of bridges follow the written chain, without caps; N, C: chain ends. Non-standard residues stand in square brackets, D forms with d. Residues, ends and D or L forms follow the SMILES beside them. *: point of attachment. pGlu = O=C1CC[C@@H](C(=O)O)N1; X2 = CC[C@H](C)CCCCC(=O)*; Thz = O=C(O)[C@@H]1CSCN1; Dab = NCC[C@H](N)C(=O)O

Experiments:
[1] = qHTS assay to identify small molecule antagonists of the thyroid receptor (TR) signaling pathway - cell viability counter screen (AID 743064); also: nearly all actives have a fitted effect of over 50% in size; also: potency is read from the fitted curve at half-maximal effect
In short: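 Same-well viability check: GH3.TRE-Luc cells stimulated with 1 nM T3 alongside test compound for 23.5 h, followed by CellTiter-Fluor fluorescence.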

[2] = qHTS assay to identify small molecule antagonists of the thyroid receptor (TR) signaling pathway (AID 743065); also: nearly all actives have a fitted effect of over 55% in size; also: potency is read from the fitted curve at half-maximal effect
In short: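 Antagonism measured as loss of luciferase signal in GH3 cells stably carrying a TRE-luciferase reporter, co-treated with compound and T3 (1 nM final) for 23.5 h at 37 C. Viability was read in the same well by CellTiter-Fluor.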

[3] = tested on: thyroid hormone receptor (rat, GH3 cells); experiment: qHTS assay to identify small molecule agonists of the thyroid receptor (TR) signaling pathway (AID 743066; calls by dose curve)
[4] = target: Estrogen receptor (Homo sapiens) (UniProt P03372); experiment: qHTS assay to identify small molecule antagonists of the estrogen receptor alpha (ER-alpha) signaling pathway (AID 743069; active = well fitted curve in the direction sought with a large enough effect in the signal ratio in the repeat runs, not every such curve was filed as active; inconclusive = weak or mixed curves, or effect the other way; inactive = no such curve, though single readings can be large or run the other way; the % refers to the signal ratio; also: potency is read from the fitted curve at half-maximal effect)
Chain of Estrogen receptor (Homo sapiens) (P03372 whole entry, looked up): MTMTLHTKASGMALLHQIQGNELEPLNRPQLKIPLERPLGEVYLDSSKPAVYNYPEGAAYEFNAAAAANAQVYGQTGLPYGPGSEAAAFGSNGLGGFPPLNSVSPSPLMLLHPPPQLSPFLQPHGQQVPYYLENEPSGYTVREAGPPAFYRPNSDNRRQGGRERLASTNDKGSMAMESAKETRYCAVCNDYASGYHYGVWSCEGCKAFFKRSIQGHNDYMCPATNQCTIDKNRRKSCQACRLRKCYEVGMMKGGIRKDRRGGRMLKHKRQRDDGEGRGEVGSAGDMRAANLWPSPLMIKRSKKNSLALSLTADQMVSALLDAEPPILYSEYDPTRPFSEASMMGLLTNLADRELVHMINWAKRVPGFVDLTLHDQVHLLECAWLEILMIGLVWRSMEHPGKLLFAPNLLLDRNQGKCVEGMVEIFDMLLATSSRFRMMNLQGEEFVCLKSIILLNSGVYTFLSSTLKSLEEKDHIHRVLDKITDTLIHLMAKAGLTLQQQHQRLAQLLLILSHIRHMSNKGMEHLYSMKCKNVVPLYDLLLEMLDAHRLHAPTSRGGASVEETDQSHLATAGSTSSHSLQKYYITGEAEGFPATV
In short: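 Fluorescence intensity from a beta-lactamase FRET substrate served as the read-out. Cells: HEK293 with stably integrated ER-alpha-UAS-bla reporter. Agonist 17beta-estradiol was co-added with compounds; incubation 18 hr at 37C, substrate 2 hr at room temperature.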

[5] = qHTS assay to identify small molecule antagonists of the estrogen receptor alpha (ER-alpha) signaling pathway - cell viability counter screen (AID 743074; calls by dose curve; also: nearly all actives have a fitted effect of over 45% in size)
[6] = target: Estrogen receptor (Homo sapiens) (UniProt P03372); experiment: qHTS assay to identify small molecule agonists of the estrogen receptor alpha (ER-alpha) signaling pathway (AID 743075; calls by dose curve; also: potency is read from the fitted curve at half-maximal effect)
[7] = target: Estrogen receptor (Homo sapiens) (UniProt P03372); experiment: qHTS assay to identify small molecule agonists of the estrogen receptor alpha (ER-alpha) signaling pathway using the BG1 cell line (AID 743079); details: BG1Luc4E2 cells, ERE-luciferase agonist, 22 h; activation: at 70.3 µM (top of the series); also: nearly all actives have a fitted effect of over 20% in size; also: potency is read from the fitted curve at half-maximal effect
[8] = qHTS assay to identify small molecule antagonists of the estrogen receptor alpha (ER-alpha) signaling pathway using the BG1 cell line (AID 743080; calls by dose curve;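 also: BG1 cells stimulated with 17beta-estradiol alongside compound; nearly all actives have a fitted effect of over 25% in size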)
In short: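 After 5 days in phenol-red-free 10% charcoal-stripped FBS medium, BG1-Luc-4E2 cells were seeded, left 24 h at 37 C, co-treated with compounds and 17beta-estradiol for 21.5 h, then assayed for viability and luciferase.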

[9] = qHTS assay to identify small molecule antagonists of the estrogen receptor alpha (ER-alpha) signaling pathway using the BG1 cell line - cell viability counter screen (AID 743081);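 also: compound given together with 17beta-estradiol as the ER stimulus; nearly all actives have a fitted effect of over 45% in size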; also: potency is read from the fitted curve at half-maximal effect
Aromatase (Homo sapiens) = Aromatase (Homo sapiens) (UniProt P11511); experiment: qHTS assay to identify aromatase inhibitors (AID 743083); also: nearly all actives have a fitted effect of over 55% in size
Chain of Aromatase (Homo sapiens) (P11511 whole entry, looked up): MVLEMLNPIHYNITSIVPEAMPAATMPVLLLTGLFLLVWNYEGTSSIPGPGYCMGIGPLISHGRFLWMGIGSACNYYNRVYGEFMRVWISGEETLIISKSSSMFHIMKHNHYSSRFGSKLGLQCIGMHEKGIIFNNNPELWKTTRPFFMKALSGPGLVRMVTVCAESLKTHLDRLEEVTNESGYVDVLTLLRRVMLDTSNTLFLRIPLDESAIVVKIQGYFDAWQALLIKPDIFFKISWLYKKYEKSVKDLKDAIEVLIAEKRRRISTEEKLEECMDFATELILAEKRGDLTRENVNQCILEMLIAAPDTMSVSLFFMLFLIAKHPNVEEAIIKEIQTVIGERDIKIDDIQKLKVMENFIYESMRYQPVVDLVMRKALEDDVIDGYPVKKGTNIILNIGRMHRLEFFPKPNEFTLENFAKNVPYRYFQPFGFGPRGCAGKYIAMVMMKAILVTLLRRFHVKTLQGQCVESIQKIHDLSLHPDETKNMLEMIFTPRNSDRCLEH

| Structure (SMILES) | Potency [1] | Potency [2] | Potency [3] | Potency [4] | Potency [5] | Potency [6] | Potency [7] | Potency [8] | Potency [9] | Potency (Aromatase (Homo sapiens)) |
| --- | --- | --- | --- | --- | --- | --- | --- | --- | --- | --- |
| CC[C@H]1OC(=O)[C@H](C)[C@@H](O[C@H]2C[C@@](C)(OC)[C@@H](O)[C@H](C)O2)[C@H](C)[C@@H](O[C@@H]2O[C@H](C)C[C@H](N(C)C)[C@H]2O)[C@](C)(O)C[C@@H](C)[C@@H]2N[C@@H](COCCOC)O[C@@H]([C@H]2C)[C@]1(C)O | inactive | inactive | inactive | inactive | inactive | inactive | inactive | inactive | inactive | inactive |
| NCc1ccccc1CC(=O)N[C@@H]1C(=O)N2C(C(=O)O)=C(CSc3nnnn3CC(=O)O)CS[C@H]12 | inactive | inactive | inactive | inactive | inactive | inactive | inactive | inactive | inactive | inactive |
| O=C(O)[C@H]1/C(=C/CO)O[C@@H]2CC(=O)N21 | inactive | inactive | inactive | inactive | inactive | inactive | inactive | inactive | inactive | inactive |
| S=C=Nc1ccc(N=C=S)cc1 | inactive | inactive | inactive | inactive | inactive | 15.1 µM [inconclusive] (active) | 1.06 µM (active) | inactive | inactive | inactive |
| C=CCSSSCC=C | inactive | inactive | inactive | inactive | inactive | inactive | 29.8 µM (active) | inactive | inactive | inactive |
| CC(C)CCCC(C)NC(C)C (stereo unspecified) | inactive | inactive | inactive | inactive | inactive | inactive | inactive | inactive | inactive | inactive |
| CCC(Oc1ccccc1)C(=O)N[C@@H]1C(=O)N2[C@@H]1SC(C)(C)[C@@H]2C(=O)O (stereo partly specified) | inactive | inactive | inactive | inactive | inactive | inactive | inactive | inactive | inactive | inactive |
| O=C(CO)[C@@H](O)[C@H](O)[C@@H](O)C(=O)O | inactive | inactive | inactive | inactive | inactive | inactive | inactive | inactive | inactive | inactive |
| O=C1O[C@H]2[C@H](O)[C@@H]1OC(O)[C@H]2O (stereo partly specified) | inactive | inactive | inactive | inactive | inactive | inactive | 13.3 µM (active) | inactive | inactive | inactive |
| CN1CCN(C2=Nc3ccccc3Cc3ccccc32)CC1 | 13.3 µM (active) | 23.7 µM (active) | inactive | inactive | inactive | inactive | inactive | inactive | inactive | inactive |
| COCC1=C(C(=O)OC(C)OC(=O)OC(C)C)N2C(=O)[C@@H](NC(=O)/C(=N\OC)c3csc(N)n3)[C@H]2SC1 (stereo partly specified) | inactive | inactive | inactive | inactive | inactive | inactive | inactive | inactive | inactive | inactive |
| O=C(O)c1cccc(/C=C2/C[C@@H]3[C@@H](/C=C/[C@@H](O)C4CCCCC4)[C@H](O)C[C@@H]3O2)c1 | inactive | inactive | inactive | inactive | inactive | inactive | inactive | inactive | inactive | inactive |
| OC[C@H]1O[C@@H](O[C@H]2[C@H](O)[C@@H](O)[C@H](O)O[C@@H]2CO)[C@H](O)[C@@H](O)[C@@H]1O | inactive | inactive | inactive | inactive | inactive | inactive | inactive | inactive | inactive | inactive |
| CC(C)[C@H](N)C(=O)OCC(CO)OCn1cnc2c(=O)[nH]c(N)nc21 (stereo partly specified) | inactive | inactive | inactive | inactive | inactive | inactive | inactive | inactive | inactive | inactive |
| CCCCCCCCCCCCCCCC(=O)O[C@@H]1[C@@H](O)[C@@H](O)[C@@H]([C@H](NC(=O)[C@@H]2C[C@@H](CCC)CN2C)[C@H](C)Cl)O[C@@H]1SC | inactive | inactive | inactive | inactive | inactive | inactive | inactive | inactive | inactive | inactive |
| C[C@H](CSC(=O)c1ccccc1)C(=O)N1C[C@@H](Sc2ccccc2)C[C@H]1C(=O)O | inactive | inactive | inactive | inactive | inactive | inactive | inactive | inactive | inactive | inactive |
| O=C(O)C1=C(CSc2nnnn2CS(=O)(=O)O)CS[C@@H]2[C@H](NC(=O)[C@H](O)c3ccccc3)C(=O)N12 | inactive | inactive | inactive | inactive | inactive | inactive | 37.6 µM (active) | inactive | inactive | inactive |
| CCOC(=O)c1c[nH]c2cc(OCC(C)C)c(OCC(C)C)cc2c1=O | inactive | inactive | inactive | inactive | inactive | inactive | inactive | inactive | inactive | inactive |
| O=C(NCCNCC(O)COc1ccc(O)cc1)N1CCOCC1 (stereo unspecified) | inactive | inactive | inactive | inactive | inactive | inactive | inactive | inactive | inactive | inactive |

| Structure (SMILES) | Potency [1] | Potency [2] | Potency [3] | Potency [4] | Potency [5] | Potency [6] | Potency [7] | Potency [8] | Potency [9] | Potency (Aromatase (Homo sapiens)) |
| --- | --- | --- | --- | --- | --- | --- | --- | --- | --- | --- |
| COc1cc([C@@H]2c3cc4c(cc3C(O[C@@H]3O[C@@H]5COC(c6cccs6)O[C@H]5[C@H](O)[C@H]3O)C3COC(=O)[C@@H]32)OCO4)cc(OC)c1O (stereo partly specified) | 2.37 µM (active) | 0.531 µM (active) | inactive | 6.74 µM [inconclusive] (active) | inactive | inactive |  |  |  |  |
| O=C1CC[C@@H](C(=O)N2CSC[C@H]2C(=O)O)N1 ([pGlu]-[Thz]-OH) | inactive | inactive | inactive | inactive | inactive | inactive | inactive | inactive | inactive | inactive |
| CN1CCN(C(c2ccccc2)c2ccc(Cl)cc2)CC1 (stereo unspecified) | 5.69 µM (active) | 10.1 µM (active) | inactive | inactive | inactive | inactive | inactive | inactive | inactive | inactive |
| CC1(O)CCC(C(C)(C)O)CC1 (stereo unspecified) | inactive | inactive | inactive | inactive | inactive | inactive | inactive | inactive | inactive | inactive |
| CC1(C)S[C@@H]2[C@H](NC(=O)[C@H](N)c3ccccc3)C(=O)N2[C@H]1C(=O)OCOC(=O)[C@@H]1N2C(=O)C[C@H]2S(=O)(=O)C1(C)C | inactive | inactive | inactive | 13.4 µM [inconclusive] (active) | inactive | inactive | inactive | inactive | inactive | inactive |
| CN(C)CC/C=C1/c2ccccc2CSc2ccccc21 | 4.52 µM (active) | 9.02 µM (active) | inactive | inactive | inactive | inactive | inactive | inactive | inactive | inactive |
| C=C[C@]1(C)C[C@@H](OC(=O)CSCCN(CC)CC)[C@]2(C)[C@H](C)CC[C@]3(CCC(=O)[C@H]32)[C@@H](C)[C@@H]1O | 10.6 µM (active) | 23.7 µM (active) | inactive | inactive | inactive | inactive | inactive | inactive | 10.6 µM (active) | inactive |
| O=P(O)(O)OC[C@H](O)CO | inactive | inactive | inactive | inactive | inactive | inactive | inactive | inactive | inactive | inactive |
| COC(=O)CC[C@H](N)C(=O)O | inactive | inactive | inactive | inactive | inactive | inactive | inactive | inactive | inactive | inactive |
| O=C(O)c1cc(N=Nc2ccc(O)c(C(=O)O)c2)ccc1O | inactive | inactive | inactive | inactive | inactive | inactive | inactive | inactive | inactive | inactive |
| CN(C(=O)CO)c1c(I)c(C(=O)NCC(O)CO)c(I)c(C(=O)NCC(O)CO)c1I (stereo unspecified) | inactive | inactive | inactive | inactive | inactive | inactive | inactive | inactive | inactive | inactive |
| Cn1nnnc1SCC1=C(C(=O)O)N2C(=O)[C@@H](NC(=O)[C@H](O)c3ccccc3)[C@H]2SC1 | inactive | inactive | inactive | inactive | inactive | inactive | inactive | inactive | inactive | inactive |
| CC1(C)[C@@H]2CC[C@@]1(C)[C@H](OC(=O)CSC#N)C2 | inactive | inactive | inactive | inactive | inactive | inactive | inactive | inactive | inactive | inactive |
| CCCCCCCCCCCCOCCCN | inactive | inactive | inactive | inactive | inactive | inactive | inactive | inactive | inactive | inactive |
| C[Se]CCC(N)C(=O)O (stereo unspecified) | inactive | inactive | inactive | inactive | inactive | inactive | inactive | inactive | inactive | inactive |
| CC[C@H](C)CCCCC(=O)N[C@@H](CCN)C(=O)N[C@H](C(=O)N[C@@H](CCN)C(=O)N[C@H]1CCNC(=O)[C@H]([C@@H](C)O)NC(=O)[C@H](CCN)NC(=O)[C@H](CCN)NC(=O)[C@H](CC(C)C)NC(=O)[C@@H](CC(C)C)NC(=O)[C@H](CCN)NC1=O)[C@@H](C)O (X2-[Dab]T[Dab][Dab][Dab][dL]L[Dab][Dab]T; lactam 4-C) | inactive | inactive | inactive | inactive | inactive | inactive | inactive | inactive | inactive | inactive |
| CO[C@@H]1[C@@H](O[C@@H]2O[C@H](C)[C@@H](O[C@H]3C[C@@](C)(O)[C@@H](OC(=O)CC(C)C)[C@H](C)O3)[C@H](N(C)C)[C@H]2O)[C@@H](CC=O)C[C@@H](C)[C@@H](O)/C=C/C=C/C[C@@H](C)OC(=O)C[C@H]1O | inactive | inactive | inactive | inactive | inactive | inactive | 13.3 µM (active) | inactive | inactive | inactive |
| O=C(O)CC/C=C\CC[C@@H]1[C@@H](N2CCCCC2)[C@@H](O)C[C@@H]1OCc1ccc(-c2ccccc2)cc1 | inactive | inactive | inactive | inactive | inactive | inactive | inactive | inactive | inactive | inactive |
